Test results reported in PubChem BioAssay AID1159580 (chemical genetic matrix, 2015).
Several values for one entry are separate records, joined by “and”; a condition that tells them apart may be missing. Equal entries are not always repeated. The campaign covered roughly 5,500 compounds. About 2,000 (36%) were called active. Inconclusive results (about 18%) are left out. No stated cut-off is given here; in the data, active means normalized growth mostly below about 0.91 (no sharp cut-off); inconclusive means no clear call, values can overlap the other calls; inactive means mostly above about 0.92. The list shows a part of the results.

Experiment: chemical genetic growth profiling, strain panel (AID 1159580);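 further: tested at 20 µM; growth read once vehicle control cultures reached saturation at 30 °C; 1 = growth at the plate median or of vehicle wells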
Settings: S. cerevisiae deletion strains, growth OD

Measured: normalized growth

COC1=CC23CCCN2CCc2cc4c(cc2C3C1O)OCO4 (stereo not drawn)
inactive: locus YAL013W, strain DEP1, stronger effect = lower value 1.01 | locus YAL021C, strain ccr4, stronger effect = lower value 1.02 | locus YAL026C, strain drs2, stronger effect = lower value 1.03 | locus YAL030W, strain snc1, stronger effect = lower value 1.02 | locus YBL061C, strain skt5, stronger effect = lower value 1.03 | locus YBR009C, strain hhf1, stronger effect = lower value 1.04 | locus YBR021W, strain FUR4, stronger effect = lower value 1.01 | locus YBR023C, strain chs3, stronger effect = lower value 1.05 | locus YBR171W, strain sec66, stronger effect = lower value 1.06 | locus YBR229C, strain ROT2, stronger effect = lower value 1.01 | locus YBR231C, strain swc5, stronger effect = lower value 1.02 | locus YBR279W, strain paf1, stronger effect = lower value 1.03 | locus YCL011C, strain gbp2, stronger effect = lower value 1.02 | locus YCL016C, strain dcc1, stronger effect = lower value 1.03 | locus YCL029C, strain bik1, stronger effect = lower value 1.01 | locus YCL061C, strain MRC1, stronger effect = lower value 1.03 | locus YCL069W, strain vba3, stronger effect = lower value 1.02 | locus YCR088W, strain abp1, stronger effect = lower value 1.03 | locus YDL005C, strain med2, stronger effect = lower value 1.02 | locus YDL035C, strain GPR1, stronger effect = lower value 0.995 | locus YDL040C, strain nat1, stronger effect = lower value 1.02 | locus YDL074C, strain BRE1, stronger effect = lower value 1.04 | locus YDL101C, strain DUN1, stronger effect = lower value 1 | locus YDL185W, strain tfp1, stronger effect = lower value 1.01 | locus YDL192W, strain arf1, stronger effect = lower value 1 | locus YDR001C, strain nth1, stronger effect = lower value 1.02 | locus YDR069C, strain doa4, stronger effect = lower value 1.04 | locus YDR101C, strain arx1, stronger effect = lower value 1.01 | locus YDR137W, strain rgp1, stronger effect = lower value 1.05 | locus YDR150W, strain NUM1, stronger effect = lower value 1.01 | locus YDR159W, strain sac3, stronger effect = lower value 1.04 | locus YDR162C, strain NBP2, stronger effect = lower value 1.01 | locus YDR195W, strain ref2 1.01 | locus YDR297W, strain sur2, stronger effect = lower value 1.02 | locus YDR318W, strain mcm21, stronger effect = lower value 0.987 | locus YDR334W, strain swr1, stronger effect = lower value 1.03 | locus YDR335W, strain msn5, stronger effect = lower value 1.03 | locus YDR388W, stronger effect = lower value 1.01 | locus YDR392W, strain spt3, stronger effect = lower value 0.971 | locus YDR502C, strain sam2, stronger effect = lower value 0.995 | locus YEL003W, strain gim4, stronger effect = lower value 1.02 | locus YEL037C, strain rad23, stronger effect = lower value 1.02 | locus YEL061C, strain CIN8 (second series), stronger effect = lower value 1.02 | locus YEL061C, strain CIN8, stronger effect = lower value 1.01 | locus YER015W, strain faa2, stronger effect = lower value 1.02 | locus YER016W, strain bim1, stronger effect = lower value 1.02 | locus YER110C, stronger effect = lower value 1.01 | locus YER111C, strain swi4, stronger effect = lower value 1.03 | locus YER155C, strain BEM2 (second series), stronger effect = lower value 1.04 | locus YER155C, strain BEM2, stronger effect = lower value 1 | locus YER167W, strain BCK2, stronger effect = lower value 1 | locus YFR010W, strain ubp6, stronger effect = lower value 1.03 | locus YGL078C, strain dbp3, stronger effect = lower value 0.997 | locus YGL086W, strain mad1, stronger effect = lower value 1.03 | locus YGL167C, strain pmr1, stronger effect = lower value 1.03 | locus YGL173C, strain kem1, stronger effect = lower value 1.04 | locus YGL227W, strain vid30, stronger effect = lower value 1.02 | locus YGL240W, strain doc1, stronger effect = lower value 1.04 | locus YGL248W, strain PDE1, stronger effect = lower value 0.988 | locus YGL253W, strain hxk2, stronger effect = lower value 1.03 | locus YGR078C, strain PAC10, stronger effect = lower value 1 | locus YGR135W, strain pre9, stronger effect = lower value 0.986 | locus YGR229C, strain SMI1, stronger effect = lower value 1 | locus YGR252W, strain gcn5, stronger effect = lower value 0.952 | locus YHR013C, strain ard1, stronger effect = lower value 1.04 | locus YHR027C, strain rpn1, stronger effect = lower value 1.06 | locus YHR030C, strain SLT2, stronger effect = lower value 1.01 and 0.963 | locus YHR079C, strain IRE1 (second series), stronger effect = lower value 1.01 | locus YHR079C, strain IRE1, stronger effect = lower value 0.967 | locus YHR094C, strain hxt1, stronger effect = lower value 1.01 | locus YHR129C, strain ARP1, stronger effect = lower value 1.01 | locus YHR142W, strain chs7, stronger effect = lower value 1.05 | locus YHR200W, strain rpn10, stronger effect = lower value 1.01 | locus YIL066C, strain RNR3, stronger effect = lower value 1.01 | locus YIL073C, strain SPO22, stronger effect = lower value 1.04 | locus YIL125W, strain kgd1, stronger effect = lower value 1.01 | locus YIR030C, strain dcg1, stronger effect = lower value 1.01 | locus YJL092W, strain hpr5, stronger effect = lower value 1.02 | locus YJL095W, strain BCK1 (second series), stronger effect = lower value 1.02 | locus YJL095W, strain BCK1, stronger effect = lower value 0.983 and 0.975 | locus YJL115W, strain asf1, stronger effect = lower value 1.01 | locus YJL129C, strain trk1, stronger effect = lower value 1.03 | locus YJL134W, strain LCB3, stronger effect = lower value 1.01 | locus YJL154C, strain vps35, stronger effect = lower value 1.02 | locus YJL164C, strain tpk1, stronger effect = lower value 1.03 | locus YJL166W, strain qcr8, stronger effect = lower value 1.03 | locus YJL168C, strain set2, stronger effect = lower value 1 | locus YJL187C, strain SWE1 (second series), stronger effect = lower value 1
